ZTA DNA inh: ZTA (EBV) inhibition in EBNA-1 counter-screen | P03206 | ZTA-DNA binding, fluorescence polarization | inhibition, % at 11 µM | 0.15% of 320,000 active | AID 2234; in the data active = inhibition above about 33%
Target sequence (P03206 whole entry, looked up): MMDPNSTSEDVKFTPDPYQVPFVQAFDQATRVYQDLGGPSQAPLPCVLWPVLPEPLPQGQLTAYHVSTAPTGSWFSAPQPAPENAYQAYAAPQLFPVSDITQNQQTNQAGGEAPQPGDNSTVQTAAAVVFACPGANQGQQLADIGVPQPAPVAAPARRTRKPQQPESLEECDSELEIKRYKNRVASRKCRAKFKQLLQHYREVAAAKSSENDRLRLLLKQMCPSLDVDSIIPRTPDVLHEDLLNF
EBNA-1 inh: EBNA-1 DNA-binding inhibitors, primary screen, biochemical, fluorescence polarization; inhibition, % at 14.8 µM; 0.34% of 300,000 active; AID 1950, 2009; in the data active = inhibition above about 28%
bovine MsrA act: bovine MsrA enzyme activators, primary screen, biochemical, absorbance, HTS | Methionine sulfoxide reductase A (Bos taurus) | purified bovine MsrA, absorbance read-out | activation, % at 10.6 µM | 0.3% of 360,000 active; in the data active = activation above about 7.5%;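 also: 0% = vehicle and 100% = reference activator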
MsrA inhibitor: bovine MsrA enzyme inhibitors, primary screen, biochemical, absorbance, HTS; AID 651718, 2012; purified bovine MsrA, absorbance read-out; inhibition, % at 15.5 µM; 0.75% of 360,000 active;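 also: 0% = vehicle wells with enzyme and 100% = reference inhibitor wells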
PP1 counter: PP1-alpha phosphatase inhibitors, primary screen, counter-screen for PP5 inhibitor project, biochemical, fluorescence, OMFP substrate, single point; Serine/threonine-protein phosphatase PP1-alpha catalytic subunit (Homo sapiens), P62136; inhibition, % at 6.7 µM; AID 2235, 2010; purified PP1alpha; 0.9% of 320,000 active;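 active = inhibition above the mean inhibition of all tested compounds plus 3 SD, computed separately for each screening campaign, cut at about 15% in these data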
PP5 primary: PP5 phosphatase inhibitors, primary screen, biochemical, fluorescence. Serine/threonine-protein phosphatase 5 (Homo sapiens), P53041. purified PP5c, OMFP substrate fluorescence. inhibition, % at 6.7 µM. 0.18% of 320,000 active;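 active = inhibition above the campaign's mean inhibition across all tested compounds plus 3 SD, cut at about 9.5% in these data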;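 also: 0% = DMSO only and 100% = 100 µM cantharidin control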
MsrA conf: bovine MsrA inhibitors, retest, confirmation, biochemical, absorbance, HTS | inhibition, % at 15.5 µM | shares compounds with MsrA inhibitor | purified bovine MsrA, absorbance read-out | 41% of 2,300 active | AID 651822, 2012;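 also: coupled to thioredoxin reductase with NADPH and selenocystamine and DMSO as substrate; 0% = vehicle only and 100% = full effect of reference inhibitor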
Active calls of the source: *; · = no result shown. Compounds with a hit are over-represented: about 2.3% of the library has one in this group of screens. Rule as the data show it, unless noted: active = inhibition above about 4.5%; inactive = the rest.

SMILES | ZTA DNA inh | EBNA-1 inh | bovine MsrA act | MsrA inhibitor | PP1 counter | PP5 primary | MsrA conf
O=C1CCCC2=C1C(c1ccc(Br)cc1)c1c([nH]c(=S)[nH]c1=O)N2 (configuration not stated) | 5 | 9 | 5 | 3 | 7 | 0 | ·
O=c1[nH]c(-c2ccccc2)cn1C1CCN(Cc2ccc(-c3nc4ccc(Br)cc4nc3-c3ccccc3)cc2)CC1 | · | · | · | 2 | · | · | ·
Cn1cc([N+](=O)[O-])c(C(=O)N/N=C/c2ccc3c(c2)OCO3)n1 | 4 | 0 | -3 | 4.9* | -1 | -1 | 3
Cc1ccc(Nc2n[nH]c(C)c2[N+](=O)[O-])c(C)c1 | -7 | -1 | 0 | 10* | -6 | 3 | 9.1*
S=C(N/N=C/c1ccc2ncccc2c1)Nc1cccnc1 | 7 | -3 | 3 | 7.2* | -5 | 0 | 4
O=C(/C=C\c1ccccc1)Nc1nccs1 | -11 | 3 | -1 | 1 | 10 | 1 | ·
O=[N+]([O-])c1c(Nc2ccccc2O)cc(N2CCOCC2)c2nonc12 | -18 | -8 | -6 | 18* | 5 | 0 | 24*
Cc1ccc(C(=O)N/N=C\c2ccc[nH]2)cn1 | 2 | 2 | -3 | 6.6* | -5 | 1 | 4
O=C(NC(=S)NCCCN1CCOCC1)c1cccc2ccccc12 | -6 | 2 | -9 | 9.4* | -4 | -1 | 3
COc1ccccc1/C=N/NC(=O)c1cc2c(OC)c(OC)ccc2[nH]1 | · | · | -4 | 4 | · | · | ·
CCOC(=O)Cn1cc(/C=N/NC(=O)c2ccc(C#N)cc2F)c2ccccc21 | 9 | 5 | -4 | 6.2* | -2 | -1 | 4
O=C(Nc1cccc(C(=O)O)c1)/C(=C\c1ccc2c(c1)OCO2)NC(=O)c1ccccc1 | -16 | 3 | -6 | 5.5* | 0 | -3 | 3
COc1ccccc1CCn1cnc(-c2ccc(Br)cc2)c1CC(C)C | · | · | · | 0 | · | · | ·
Cc1ccc(S(=O)(=O)N(C)C)cc1NC(=O)C(C)OC(=O)c1ccc2c(=O)n3c(nc2c1)CCC3 (configuration not stated) | · | · | -4 | -1 | · | · | ·
O=C(Nc1cccc(F)c1)c1cccc2c1C(=O)N(C1CCCCC1)C2 | -1 | -3 | -2 | 1 | -1 | 0 | ·
O=C(O)CC1S/C(=N/N=C/c2ccc([N+](=O)[O-])cc2)N(c2ccc(O)cc2)C1=O (configuration not stated) | -11 | 5 | -4 | 6.8* | -4 | 3 | 3
CC(O)CNc1cc(N)c([N+](=O)[O-])cc1[N+](=O)[O-] (configuration not stated) | 8 | -2 | -18 | 5.2* | -4 | 3 | 6.2*
COc1ccc(N2CC(C(=O)N/N=C/c3cc([N+](=O)[O-])ccc3O)CC2=O)cc1 (configuration not stated) | 5 | -1 | -4 | 5.2* | 2 | 2 | 3
N#Cc1ccc(C(=O)N/N=C/c2cn(CC(=O)O)c3ccccc23)c(F)c1 | -5 | -3 | -6 | 6.8* | -3 | -1 | 3
O=C(N/N=C/c1ccccc1)c1ccc2c(c1)OCO2 | 0 | -11 | -2 | 1 | -4 | 4 | ·
Cc1ccc(C2C(C(=O)c3cc4ccccc4o3)=C(O)C(=O)N2CCN2CCOCC2)cc1 (configuration not stated) | 5 | 0 | -6 | 2 | 14 | 2 | ·
CC(=O)N1CCN(c2nc(-c3ccco3)c3c(c2C#N)CC(C)(C)SC3)CC1 | -1 | 0 | -6 | 3 | 2 | 2 | ·
COc1ccc(Oc2c(C)oc3c(CN(C)C)c(O)ccc3c2=O)cc1 | -8 | 19 | -3 | 2 | -2 | 2 | ·
COc1ccc(C(=O)/C=C/c2ccsc2)cc1CSCC(=O)O | -1 | -4 | -6 | 4.7* | 1 | 0 | 4
CCN(CC)c1ccc(/C=N/O)cc1 | 2 | 2 | -5 | 4 | -3 | 1 | ·
SMILES | ZTA DNA inh | EBNA-1 inh | bovine MsrA act | MsrA inhibitor | PP1 counter | PP5 primary | MsrA conf
CC(=O)Nc1cc(NC(C)=O)cc(C(=O)OCC(=O)c2ccc3c(c2)NC(=O)CO3)c1 | -5 | -3 | 0 | 1 | -3 | 1 | ·
COc1cc(/C=C/C(=O)Nc2ccncc2)cc(OC)c1OC | 10 | 11 | -3 | 4.7* | -1 | 1 | 3
CCC(=O)/C=C1/Sc2ccc(OC)cc2N1CC | -10 | 3 | -3 | 4.7* | 0 | -1 | 3
Cc1nnc(SCC(=O)N/N=C/c2cc(Cl)c(O)c(Cl)c2)s1 | -5 | 0 | -7 | 5.1* | -2 | 2 | 4.7*
COc1ccc(/C=C/C(=O)NC(=S)NNC(=O)c2ccco2)cc1OC | -1 | -10 | -5 | 3 | 5 | -1 | ·
O=C(NCCCN1CCOCC1)c1cc2c(=O)[nH]c3ccccc3c2s1 | 17 | -1 | -3 | 5.3* | 9 | 3 | 4
COc1ccccc1N(Cc1cc(=O)[nH]c2ccccc12)C(C)=O | 7 | 2 | -3 | 1 | -3 | 3 | ·
CCn1nnc(-c2ccccc2NC(=O)c2ccc(-n3cnnn3)cc2)n1 | 3 | 4 | -7 | -1 | -12 | 8 | ·
Cc1cc(-n2cnc(-c3cn[nH]c3C)n2)no1 | 2 | -9 | -8 | 0 | -4 | -2 | ·
COc1ccc(/C=C(/NC(=O)c2ccc(Br)o2)C(=O)Nc2cccc(C(=O)O)c2)cc1 | · | · | -6 | 5.7* | · | · | 4
